Test results published in PubChem BioAssay (NCATS).
Inconclusive results are not listed. Where a call stands in place of a potency, no number is given. Activity calls are given as the source filed them. Unless noted, calls follow the shape of the dose curve; as a rule, active = well fitted curve in the direction sought with a large enough effect; inconclusive = small, poorly fitted or top-dose-only effect, or another doubt; inactive = no such curve, though single readings can be large; an effect the other way counts as inactive or inconclusive.

How the values were obtained:
[1] = target: Mitogen-activated protein kinase 10 (Mus musculus) (UniProt Q61831); experiment: JNK3 AlphaScreen Assay (AID 530; active = well fitted curve in either direction with a large enough effect, not every such curve was filed as active;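 also: kinase came from lysate of stimulated human HepG2 cells; signal reports phosphorylation of biotinylated GST-cJun 1-79 at Ser73 with 10 µM ATP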); details: JNK3 lysate, c-Jun phosphorylation; series mostly up to 57.1 µM
Procedure, shortened: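 Phosphorylation of biotinylated GST-cJun(1-79) at Ser73 is measured by AlphaScreen proximity luminescence. Enzyme is JNK3 in HepG2 lysates activated with interleukin-1beta and tumor necrosis factor alpha; ATP is 10 uM final.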

[2] = target: Cytochrome P450 3A4 (Homo sapiens) (UniProt P08684); experiment: qHTS Assay for Inhibitors and Substrates of Cytochrome P450 3A4 (AID 884); details: recombinant CYP3A4, Luciferin-PPXE luminescence; series mostly up to 57.1 µM; also: potency is read from the fitted curve at half-maximal effect; nearly all actives have a fitted effect of over 50% in size
Procedure, shortened: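 Luminescent readout of luciferin produced by CYP3A4 (20 nM) dealkylation of Luciferin-PPXE, 25 uM (its KM). NADPH-driven reaction ran 60 min at RT after 10 min compound preincubation; data scaled to 57 uM ketoconazole as 100% inhibition.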

[3] = target: Cytochrome P450 3A4 (Homo sapiens) (UniProt P08684); experiment: qHTS Assay for Activators of Cytochrome P450 3A4 (AID 885); details: recombinant CYP3A4, Luciferin-PPXE luminescence, 60 min; series mostly up to 57.1 µM; also: nearly all actives have a fitted effect of over 65% in size
Procedure, shortened: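 Activators are scored by enhanced luminescence from CYP3A4 conversion of luciferin-PPXE (25uM, equal to KM) to luciferin, after 60 min at RT with an NADPH-regenerating system.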

Cytochrome P450 3A4 (Homo sapiens), sequence (P08684 whole entry, looked up): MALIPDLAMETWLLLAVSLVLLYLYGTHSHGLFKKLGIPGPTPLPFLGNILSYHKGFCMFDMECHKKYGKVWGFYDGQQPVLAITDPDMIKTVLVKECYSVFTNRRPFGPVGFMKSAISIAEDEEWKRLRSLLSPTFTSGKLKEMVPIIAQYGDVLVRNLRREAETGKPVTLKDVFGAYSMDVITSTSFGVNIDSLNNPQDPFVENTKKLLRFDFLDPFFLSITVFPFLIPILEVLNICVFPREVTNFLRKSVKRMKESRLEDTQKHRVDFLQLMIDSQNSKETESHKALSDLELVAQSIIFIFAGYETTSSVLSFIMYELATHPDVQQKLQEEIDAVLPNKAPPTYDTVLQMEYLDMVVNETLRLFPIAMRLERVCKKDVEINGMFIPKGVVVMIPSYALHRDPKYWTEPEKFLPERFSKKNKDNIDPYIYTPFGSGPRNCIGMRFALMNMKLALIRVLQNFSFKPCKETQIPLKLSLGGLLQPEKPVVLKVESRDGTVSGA

SMILES	outcome [1]	Potency [2]	Potency [3]
COC(=O)c1ccc(C(NC(=O)OCc2ccccc2)/C(I)=C/[C@@H](C)C(=O)NCc2ccncc2)cc1 (stereo partly specified)	inactive	1.58 µM (active)	inactive
COC(=O)c1ccc(C(NC(=O)OCc2ccccc2)/C(I)=C/[C@@H](C)C(=O)Nc2ccccc2)cc1 (stereo partly specified)	inactive	2 µM (active)	inactive
CC1=C(C(=O)OCc2ccccc2)C(c2ccccc2-c2ccccc2)NC(=O)N1CCCCCC(=O)O (stereo unspecified)	inactive	10 µM (active)	inactive
CNC(=O)[C@@H]1C[C@H]1[C@@H](NC(=O)OCc1ccccc1)c1ccccc1	inactive	12.6 µM (active)	inactive
CNC(=O)[C@H](C)/C=C/C(NC(=O)OCc1ccccc1)c1ccc(C(=O)OC)cc1 (stereo partly specified)	inactive	7.94 µM (active)	inactive
CCCCCCN(C(=O)CCCCCN1C(=O)NC(c2ccc(-c3ccccc3)cc2)C(C(=O)OCc2ccccc2)=C1C)C(C(=O)NCCCC)c1ccc(OCC(=O)OC)cc1 (stereo unspecified)	inactive	10 µM (active)	inactive
C[C@@H]1C=C[C@](Cc2ccccc2)(C(=O)NCCc2c[nH]c3ccccc23)N1C(=O)c1ccccc1	inactive	2.51 µM (active)	inactive
COC(=O)c1ccc(C(NC(=O)OCc2ccccc2)/C(C)=C/[C@@H](C)C(=O)N(C)Cc2cccnc2)cc1 (stereo partly specified)	inactive	0.794 µM (active)	inactive
CCCCCCN(C(=O)CCCCCN1C(=O)NC(c2ccc(Cl)cc2)C(C(=O)OCc2ccccc2)=C1C)C(C(=O)NCCCC)c1ccc(OCC(=O)OC)c(C(=O)OC)c1 (stereo unspecified)	inactive	3.16 µM (active)	inactive
COC(=O)c1ccc(C(NC(=O)OCc2ccccc2)/C(F)=C/[C@@H](C)C(=O)NCc2cccnc2)cc1 (stereo partly specified)	inactive	1.26 µM (active)	inactive
COC(=O)c1ccc(C(NC(=O)OCc2ccccc2)/C(=C/[C@@H](C)C(=O)NCc2ccc(-c3ccccc3)cc2)c2cccnc2)cc1 (stereo partly specified)	inactive	0.794 µM (active)	inactive
COC(=O)c1ccc(C(NC(=O)OCc2ccccc2)/C(F)=C/[C@@H](C)C(=O)NCc2cc(C)on2)cc1 (stereo partly specified)	inactive	2.51 µM (active)	inactive
CCCCNC(=O)C(c1ccc(OCC(=O)OC)c(C(=O)OC)c1)N(Cc1ccccn1)C(=O)CCCCCN1C(=O)NC(c2ccc(-c3ccccc3)cc2)C(C(=O)OCc2ccccc2)=C1C (stereo unspecified)	inactive	7.94 µM (active)	inactive
CCCCCCN(C(=O)CCCCCN1C(=O)NC(c2ccccc2-c2ccccc2)C(C(=O)OCc2ccccc2)=C1C)C(C(=O)NCCCC)c1ccc(OCC(=O)OC)c(C(=O)OC)c1 (stereo unspecified)	inactive	6.31 µM (active)	inactive
C[C@]1(C(=O)NCCc2c[nH]c3ccccc23)C=C[C@@H](Cc2ccccc2)N1C(=O)c1ccccc1	inactive	1.58 µM (active)	inactive
COC(=O)c1ccc(C(NC(=O)OCc2ccccc2)/C(=C/[C@@H](C)C(=O)Nc2ccc(OC)cc2)c2cccnc2)cc1 (stereo partly specified)	inactive	1 µM (active)	inactive
COC(=O)c1ccc(C(/C=C/[C@@H](C)C(=O)NCc2cc(C)n(C)n2)NC(=O)OCc2ccccc2)cc1 (stereo partly specified)	inactive	2 µM (active)	inactive
CCCCCCN(C(=O)CCCCCN1C(=O)NC(c2ccc(-c3ccccc3)cc2)C(C(=O)OCc2ccccc2)=C1C)C(C(=O)NCCCC)c1ccc(O)cc1 (stereo unspecified)	inactive	10 µM (active)	inactive
COC(=O)c1ccc(C(NC(=O)OCc2ccccc2)/C(=C/[C@@H](C)C(=O)NCc2nc3ccccc3s2)c2cccnc2)cc1 (stereo partly specified)	inactive	2 µM (active)	inactive
COC(=O)c1ccc(C(NC(=O)OCc2ccccc2)/C(=C/[C@@H](C)C(=O)NCc2ccc(C)o2)c2cccnc2)cc1 (stereo partly specified)	inactive	15.8 µM (active)	inactive
CC(Cc1ccccc1)C(=O)NCCO (stereo unspecified)	inactive	15.8 µM (active)	inactive
CNC(=O)[C@]1(C)C[C@H]1[C@H](NC(=O)[C@]1(C)C[C@H]1[C@H](NC(=O)[C@]1(C)C[C@H]1[C@H](NC(=O)[C@]1(C)C[C@H]1[C@H](NC(=O)OCc1ccccc1)c1ccccc1)c1ccccc1)c1ccccc1)c1ccccc1	inactive	12.6 µM (active)	inactive
CC(=O)N1CC=CC1(CC(C)C)C(=O)NCc1ccc(C)o1 (stereo unspecified)	inactive	–	inactive
COC(=O)[C@@H]1CCCN1C(=O)[C@H]1C[C@@H]1[C@H](NC(=O)OCc1ccccc1)c1ccccc1	inactive	10 µM (active)	inactive
